Inconclusive results are not listed. The source made the active and inactive calls. Unless noted, calls come from the whole dose curve; as a rule, active = well fitted curve in the direction sought with a large enough effect in the repeat runs; inconclusive = weak or mixed curves; inactive = no such curve, though single readings can be large; an effect the other way counts as inactive or inconclusive. Where a SMILES comes first, the peptide text is derived from it. [ ]: non-standard residue; d: D form. pGlu = O=C1CC[C@@H](C(=O)O)N1
Columns and labels:
[1] = qHTS assay to identify small molecule antagonists of the estrogen receptor alpha (ER-alpha) signaling pathway - cell viability counter screen (AID 743074; calls by dose curve;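 note: HEK293 cells carrying ER-alpha-UAS-bla reporter stimulated with 17beta-estradiol; nearly all actives have a fitted effect of over 45% in size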)
[2] = qHTS assay to identify small molecule antagonists of the estrogen receptor alpha (ER-alpha) signaling pathway using the BG1 cell line - cell viability counter screen (AID 743081);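 note: compound given together with 17beta-estradiol as the ER stimulus; series mostly up to about 70 µM; nearly all actives have a fitted effect of over 45% in size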
Aromatase (Homo sapiens) = Aromatase (Homo sapiens) (UniProt P11511); test: qHTS assay to identify aromatase inhibitors (AID 743083); note: series mostly up to about 70 µM; nearly all actives have a fitted effect of over 55% in size
[3] = qHTS assay to identify aromatase inhibitors - cell viability counter screen (AID 743084);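 note: cells stimulated with testosterone during compound exposure; nearly all actives have a fitted effect of over 55% in size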
[4] = qHTS assay to identify small molecule that activate the aryl hydrocarbon receptor (AhR) signaling pathway - cell viability counter screen (AID 743086);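 note: HepG2 liver cells carrying the AhR DRE luciferase reporter; series mostly up to about 70 µM; nearly all actives have a fitted effect of over 45% in size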
In short: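 Cytotoxicity counter screen: CellTiter-Fluor signal (30 min, 37 C) in 4000 HepG2 cells/well carrying the DRE-luciferase reporter, following 24 h compound exposure at 37 C.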

[5] = biological target: Peroxisome proliferator-activated receptor gamma (Homo sapiens) (UniProt P37231); test: qHTS assay to identify small molecule agonists of the peroxisome proliferator-activated receptor gamma (PPARg) signaling pathway (AID 743094; active = well fitted activation curve with a large enough effect in the signal ratio in the repeat runs, not every such curve was filed as active; the % refers to the signal ratio; note: potency is the fitted concentration of half-maximal effect)
In short: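 Cells from the PPARg UAS-bla HEK293H line are plated and incubated 5 h at 37C. Compounds in DMSO are pinned in and left 17 h at 37C. LiveBLAzer B/G substrate is then added for 1 h at room temperature before fluorescence is measured.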

[6] = biological target: Peroxisome proliferator-activated receptor gamma (Homo sapiens) (UniProt P37231); test: qHTS assay to identify small molecule antagonists of the peroxisome proliferator-activated receptor gamma (PPARg) signaling pathway (AID 743191; calls by dose curve; note: nearly all actives have a fitted effect of over 30% in size; note: potency is the fitted concentration of half-maximal effect)
In short: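 Beta-lactamase reporter under UAS control in HEK293H PPARg-bla cells; compound treatment 17 h at 37C. Read-out: fluorescence intensity after 1 h room-temperature incubation with LiveBLAzer B/G FRET substrate.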

[7] = qHTS assay to identify small molecule antagonists of the peroxisome proliferator-activated receptor gamma (PPARg) signaling pathway - cell viability counter screen (AID 743194); note: nearly all actives have a fitted effect of over 55% in size
In short: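 Viability was measured as CellTiter-Glo luminescence in GeneBLAzer PPARg UAS-bla HEK293H cells. These cells had been exposed 17 h at 37 C to compounds together with rosiglitazone at 50 nM final, with the beta-lactamase readout taken in the same wells.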

[8] = qHTS assay for small molecule agonists of the antioxidant response element (ARE) signaling pathway - cell viability counter screen (AID 743203; calls by dose curve; note: nearly all actives have a fitted effect of over 55% in size)
In short: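 Cytotoxicity was tested in parallel with the ARE reporter screen. ARE-bla HepG2 cells were exposed to compounds for 16 hrs, and viability was taken from CellTiter-Glo luminescence.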

[9] = qHTS assay for small molecule activators of the heat shock response signaling pathway (AID 743210; active = well fitted activation curve with a large enough effect in the signal ratio in the repeat runs, with a control signal flat, not every such curve was filed as active; the % refers to the signal ratio; note: series mostly up to about 63 µM)
In short: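 Compound exposure lasted 5 h at 37 C in HeLa cells carrying a heat-shock-element-driven beta-lactamase reporter. Read-out: fluorescence intensity after 2.5 h room-temperature loading with LiveBLAzer B/G FRET substrate.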

[10] = qHTS assay for small molecule agonists of the antioxidant response element (ARE) signaling pathway (AID 743202; active = well fitted activation curve with a large enough effect in the signal ratio in the repeat runs, not every such curve was filed as active; the % refers to the signal ratio)
In short: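 After 16 hours of compound treatment at 37 C, HepG2 cells with a stably integrated ARE-driven beta-lactamase reporter were loaded 2 hours at room temperature with LiveBLAzer B/G FRET substrate and fluorescence intensity measured.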

[11] = qHTS assay for small molecule activators of the heat shock response signaling pathway - cell viability counter screen (AID 743209); note: nearly all actives have a fitted effect of over 50% in size
In short: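 Cytotoxicity counter screen run in parallel with the HSE beta-lactamase reporter, using the same wells. HeLa HSE-bla cells received compound for 5 h at 37 C; ATP-based CellTiter-Glo luminescence was measured after 30 min at room temperature.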

[12] = qHTS assay to identify small molecule antagonists of the thyroid receptor (TR) signaling pathway (AID 743065)
In short: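 Antagonism measured as loss of luciferase signal in GH3 cells stably carrying a TRE-luciferase reporter, co-treated with compound and T3 (1 nM final) for 23.5 h at 37 C. Viability was read in the same well by CellTiter-Fluor.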

[13] = test system: thyroid hormone receptor (rat, GH3 cells); test: qHTS assay to identify small molecule agonists of the thyroid receptor (TR) signaling pathway (AID 743066; calls by dose curve)
[14] = biological target: Aryl hydrocarbon receptor (Homo sapiens) (UniProt P35869); test: qHTS assay to identify small molecule that activate the aryl hydrocarbon receptor (AhR) signaling pathway (AID 743085);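 note: HG2L7.5c1 human HepG2 liver cells with stably integrated DRE-driven firefly reporter; series mostly up to about 70 µM; nearly all actives have a fitted effect of over 15% in size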
In short: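 Compounds were tested in HepG2 hepatocellular carcinoma cells harbouring a stably integrated luciferase gene under control of 20 DREs. Increased reporter signal after 24 h treatment at 37C was taken as AhR activation.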

[15] = biological target: Estrogen receptor (Homo sapiens) (UniProt P03372); test: qHTS assay to identify small molecule antagonists of the estrogen receptor alpha (ER-alpha) signaling pathway (AID 743069; active = well fitted curve in the direction sought with a large enough effect in the signal ratio in the repeat runs, not every such curve was filed as active; the % refers to the signal ratio)
In short: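 Antagonist mode: compounds in DMSO were co-added with 17beta-estradiol to ER-alpha-bla HEK293 cells (2% charcoal-stripped serum) and left 18 h at 37C. Reporter inhibition was measured as FRET fluorescence after 2 h LiveBLAzer substrate at room temperature.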

[16] = biological target: Estrogen receptor (Homo sapiens) (UniProt P03372); test: qHTS assay to identify small molecule agonists of the estrogen receptor alpha (ER-alpha) signaling pathway (AID 743075; calls by dose curve;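 note: HEK293 GripTite cells with ER-alpha and UAS-driven beta-lactamase reporter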)
[17] = biological target: Estrogen receptor (Homo sapiens) (UniProt P03372); test: qHTS assay to identify small molecule agonists of the estrogen receptor alpha (ER-alpha) signaling pathway using the BG1 cell line (AID 743079); note: nearly all actives have a fitted effect of over 20% in size; note: potency is the fitted concentration of half-maximal effect
[18] = qHTS assay to identify small molecule antagonists of the estrogen receptor alpha (ER-alpha) signaling pathway using the BG1 cell line (AID 743080; calls by dose curve;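 note: BG1 cells stimulated with 17beta-estradiol alongside compound; series mostly up to about 70 µM; nearly all actives have a fitted effect of over 25% in size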)
In short: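 Quantitative HTS on the Tox21 10K library: BG1 cells with endogenous ER-alpha and ERE-luciferase reporter, 17beta-estradiol stimulation, 21.5 h compound exposure, luminescence endpoint with parallel fluorescence cytotoxicity counter-read.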

Measured: Potency

Chain of Estrogen receptor (Homo sapiens) (P03372 whole entry, looked up): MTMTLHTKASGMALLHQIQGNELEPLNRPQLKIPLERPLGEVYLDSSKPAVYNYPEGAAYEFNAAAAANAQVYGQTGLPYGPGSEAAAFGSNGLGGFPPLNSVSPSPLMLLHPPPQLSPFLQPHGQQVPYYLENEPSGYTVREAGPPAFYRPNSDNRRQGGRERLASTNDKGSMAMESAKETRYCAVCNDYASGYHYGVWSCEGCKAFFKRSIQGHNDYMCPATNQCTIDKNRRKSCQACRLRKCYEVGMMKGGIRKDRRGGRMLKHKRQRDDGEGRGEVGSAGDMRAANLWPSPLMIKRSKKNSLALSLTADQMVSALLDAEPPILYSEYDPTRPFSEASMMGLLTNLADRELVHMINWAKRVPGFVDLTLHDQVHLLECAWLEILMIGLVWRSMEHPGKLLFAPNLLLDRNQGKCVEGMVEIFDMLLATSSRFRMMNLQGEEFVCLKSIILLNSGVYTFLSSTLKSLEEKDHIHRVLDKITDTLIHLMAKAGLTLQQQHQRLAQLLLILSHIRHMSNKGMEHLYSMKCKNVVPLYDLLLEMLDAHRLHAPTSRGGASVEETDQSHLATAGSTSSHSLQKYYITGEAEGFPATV
Chain of Aromatase (Homo sapiens) (P11511 whole entry, looked up): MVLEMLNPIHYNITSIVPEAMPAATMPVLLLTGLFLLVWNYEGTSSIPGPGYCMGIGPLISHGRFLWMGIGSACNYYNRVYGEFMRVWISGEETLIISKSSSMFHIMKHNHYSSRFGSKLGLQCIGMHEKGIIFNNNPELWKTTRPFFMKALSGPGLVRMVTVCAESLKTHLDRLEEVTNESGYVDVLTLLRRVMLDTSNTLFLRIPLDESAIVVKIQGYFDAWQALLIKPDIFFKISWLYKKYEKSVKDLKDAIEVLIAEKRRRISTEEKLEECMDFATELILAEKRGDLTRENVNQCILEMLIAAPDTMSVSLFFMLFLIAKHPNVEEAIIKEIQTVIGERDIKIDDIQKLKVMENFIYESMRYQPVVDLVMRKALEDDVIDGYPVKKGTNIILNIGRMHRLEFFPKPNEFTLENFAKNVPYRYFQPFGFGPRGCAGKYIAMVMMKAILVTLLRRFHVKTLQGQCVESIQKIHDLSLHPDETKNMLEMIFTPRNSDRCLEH
Chain of Peroxisome proliferator-activated receptor gamma (Homo sapiens) (P37231 whole entry, looked up): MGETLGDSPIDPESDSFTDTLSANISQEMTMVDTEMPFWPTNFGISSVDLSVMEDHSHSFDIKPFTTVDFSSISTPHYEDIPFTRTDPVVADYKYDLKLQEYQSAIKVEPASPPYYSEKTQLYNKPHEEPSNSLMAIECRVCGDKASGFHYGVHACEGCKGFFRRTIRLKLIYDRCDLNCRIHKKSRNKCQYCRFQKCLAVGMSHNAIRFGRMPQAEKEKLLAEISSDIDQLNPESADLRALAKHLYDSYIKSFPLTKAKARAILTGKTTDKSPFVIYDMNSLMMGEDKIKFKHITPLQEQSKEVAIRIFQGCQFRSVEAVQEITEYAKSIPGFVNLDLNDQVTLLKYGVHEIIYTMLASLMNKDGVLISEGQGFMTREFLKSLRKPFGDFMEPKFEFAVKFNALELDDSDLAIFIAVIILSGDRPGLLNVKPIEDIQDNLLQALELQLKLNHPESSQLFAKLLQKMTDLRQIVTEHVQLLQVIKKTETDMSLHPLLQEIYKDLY
Chain of Aryl hydrocarbon receptor (Homo sapiens) (P35869 whole entry, looked up): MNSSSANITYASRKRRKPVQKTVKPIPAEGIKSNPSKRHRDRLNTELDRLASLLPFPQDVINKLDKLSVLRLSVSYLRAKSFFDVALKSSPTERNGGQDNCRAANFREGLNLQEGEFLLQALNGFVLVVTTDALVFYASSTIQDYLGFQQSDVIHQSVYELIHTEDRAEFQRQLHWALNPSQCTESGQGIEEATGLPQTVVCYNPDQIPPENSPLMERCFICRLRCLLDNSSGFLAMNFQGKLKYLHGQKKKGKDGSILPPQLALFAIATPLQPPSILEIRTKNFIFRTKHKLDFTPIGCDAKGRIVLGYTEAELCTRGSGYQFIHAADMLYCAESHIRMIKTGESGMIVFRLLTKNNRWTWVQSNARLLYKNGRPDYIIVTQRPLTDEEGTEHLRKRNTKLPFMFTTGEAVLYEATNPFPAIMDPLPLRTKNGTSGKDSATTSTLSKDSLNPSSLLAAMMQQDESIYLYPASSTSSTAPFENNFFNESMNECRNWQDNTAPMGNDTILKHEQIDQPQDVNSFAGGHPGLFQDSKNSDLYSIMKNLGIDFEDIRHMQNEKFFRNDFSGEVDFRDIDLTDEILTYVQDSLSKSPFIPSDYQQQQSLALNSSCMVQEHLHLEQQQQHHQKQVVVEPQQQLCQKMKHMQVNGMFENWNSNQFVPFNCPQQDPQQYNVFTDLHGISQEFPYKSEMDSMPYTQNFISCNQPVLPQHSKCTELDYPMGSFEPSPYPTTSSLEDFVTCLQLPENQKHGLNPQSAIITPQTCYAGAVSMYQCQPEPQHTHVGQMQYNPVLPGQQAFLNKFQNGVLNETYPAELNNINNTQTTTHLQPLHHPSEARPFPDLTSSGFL

CCCCc1nc(Cl)c(CO)n1Cc1ccc(-c2ccccc2-c2nn[nH]n2)cc1
active: [5] 23.9 µM
inactive: [1] | [2] | Aromatase (Homo sapiens) | [3] | [4] | [6] | [7] | [8] | [9]

Cc1coc2ccccc2c1=O
inactive: [6] | [7] | [10] | [8] | [11] | [9]

CCNC(=O)[C@@H]1CCCN1C(=O)[C@H](CCCN=C(N)N)NC(=O)[C@H](CC(C)C)NC(=O)CNC(=O)[C@H](Cc1ccc(O)cc1)NC(=O)[C@H](CO)NC(=O)[C@H](Cc1c[nH]c2ccccc12)NC(=O)[C@H](Cc1cnc[nH]1)NC(=O)[C@@H]1CCC(=O)N1 ([pGlu]HWSYGLRP-NHEt)
inactive: [6] | [7] | [10] | [8] | [11] | [9]

C=C(C)C(=O)OCC(O)CO (stereo unspecified)
inactive: [6] | [7] | [10] | [8] | [11] | [9]

C1CCC2=NCCCN2CC1
inactive: [12] | [13] | [1] | [2] | Aromatase (Homo sapiens) | [3] | [14] | [4] | [7] | [8] | [11] | [9]

C[N+]1(C)[C@@H]2CC(OC(=O)[C@H](CO)c3ccccc3)C[C@H]1[C@@H]1O[C@@H]12 (stereo partly specified)
inactive: [13] | [15] | [1] | [16] | [17] | [18] | [2] | Aromatase (Homo sapiens) | [3] | [14] | [4] | [5] | [6] | [7] | [10] | [8] | [11] | [9]

CCN(Cc1ccccc1)c1ccccc1
inactive: [15] | [1] | [16] | [17] | [2] | Aromatase (Homo sapiens) | [3] | [14] | [4] | [5] | [6] | [7] | [10] | [8] | [11] | [9]

Cc1onc(-c2c(Cl)cccc2Cl)c1C(=O)Cl
inactive: [7] | [10] | [8] | [11] | [9]

CCOc1c(N2CCOCC2)cnn(C)c1=O
inactive: [7] | [10] | [8] | [11] | [9]

C[N+](C)(C)CCCCCCCCCC[N+](C)(C)C
inactive: [15] | [1] | [16] | [17] | [2] | [3] | [4] | [5] | [7] | [10] | [8] | [11]

COc1cccc(OC)c1C(=O)N[C@@H]1C(=O)N2[C@@H]1SC(C)(C)[C@@H]2C(=O)O
inactive: [1] | [2] | Aromatase (Homo sapiens) | [14] | [4] | [5] | [7] | [8] | [11]

CC(COc1ccccc1)NN (stereo unspecified)
inactive: [15] | [1] | [16] | [17] | [18] | [2] | Aromatase (Homo sapiens) | [3] | [4] | [5] | [7] | [10] | [8] | [11] | [9]

COCCOCC(OC)OC
inactive: [6] | [7] | [10] | [8] | [11] | [9]

O=C(c1ccccc1O)c1ccccc1O
active: [6] 43.2 µM
inactive: [12] | [13] | [1] | [16] | [17] | [2] | [3] | [14] | [4] | [5] | [8] | [11] | [9]

CC(C)(C)C(=O)c1ccccc1
inactive: [12] | [13] | [15] | [1] | [18] | [2] | Aromatase (Homo sapiens) | [3] | [4] | [10] | [8] | [11] | [9]
active: [17] 61.1 µM

C[C@@H]1CCC[C@H](C)N1
inactive: [12] | [13] | [2] | Aromatase (Homo sapiens) | [3] | [14] | [5] | [6] | [7] | [10] | [8] | [11] | [9]

CCCC(=O)O[C@]1(C(=O)CC)CC[C@H]2[C@@H]3CCC4=CC(=O)CC[C@]4(C)[C@H]3[C@@H](O)C[C@@]21C
inactive: [7] | [8] | [11] | [9]
